The record followed here is PubChem BioAssay (NCATS).

Records with an inconclusive call do not appear. Active and inactive are the calls of the source. Calls come from the whole dose curve.

The nature of assay [1]: Primary qHTS for inhibitors of SARS-S pseudo-typed particle cell entry (AID 1479145). For activity change, negative = inhibition: % is set by controls: 0 for no effect and ±100 for the full control effect. Note: nearly all actives have a fitted effect of over 45% in size. The following applies: outcome: dose series up to 57.1 µM unless noted. (qHTS replaces the single test concentration by a dilution series.)
Assay [2] can be described thus: Primary qHTS for Huh7 cytotoxicity: counterscreen for inhibitors of MERS-S pseudotyped particle cell entry (AID 1479147). For activity change, negative = cytotoxicity: % is set by controls: 0 for no effect and ±100 for the full control effect. The following applies: outcome: dose series up to 57.1 µM unless noted.
The nature of assay [3]: Primary qHTS for inhibitors of MERS-S pseudo-typed particle cell entry (AID 1479149). Note: nearly all actives have a fitted effect of over 60% in size. As to conditions: outcome: dose series up to 57.1 µM unless noted.
The nature of assay [4]: Primary qHTS for Vero E6 cytotoxicity: counterscreen for inhibitors of SARS-S pseudo-typed particle cell entry (AID 1479150). For activity change, negative = cytotoxicity: % is set by controls: 0 for no effect and ±100 for the full control effect. The following applies: outcome: dose series up to 57.1 µM unless noted.
The nature of assay [5]: Cytotoxicity counterscreen for inhibitors of SARS-CoV-2 cell entry (AID 1645845). For activity change, negative = cytotoxicity: % is set by controls: 0 for no effect and ±100 for the full control effect. Note: nearly all actives have a fitted effect of over 50% in size. As to conditions: outcome: dose series up to 57.1 µM unless noted. In outline:
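Expi293F/hACE2 cells seeded overnight; cpd pin-transferred in DMSO, 1 h preincubation, + media, 48 h 37 C 5% CO2; ATPLite 1step luminescence; normalized to cells and no cells.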
A general note: A counterscreen serves to expose hits that act by an unwanted route or on another target.

Assay [6] in a line: Primary qHTS to identify inhibitors of SARS-CoV-2 cell entry (AID 1645846). Note: nearly all actives have a fitted effect of over 45% in size. As to conditions: SARS-CoV-2 pseudovirus cell entry assay, luminescence; activity change, negative = inhibition: at 57.1 µM (top of the series) unless noted. In outline:
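Data are normalized to wells receiving SARS-CoV-2-S pseudoparticles and those given bald particles. Entry signal was luciferase luminescence in stable hACE2 Expi293F cells, 48 hr post-infection, after 1 hr compound pretreatment.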

Turning to `COC(=O)CCC(=O)CN`, the Potency result in assay [1], in assay [2], in assay [3], in assay [4], in assay [5] and in assay [6] was “inactive” throughout.
For `CC(C=CC1=C(C)CCCC1(C)C)=CC=CC(C)=CC(=O)Oc1c(C)c(C)c2c(c1C)CC[C@@](C)(CCC[C@H](C)CCC[C@H](C)CCCC(C)C)O2`, the activity change, negative = inhibition in assay [1] is -3.62% [at 5.34 µM] (inactive). Also, the activity change, negative = cytotoxicity in assay [2] is -9.73% [at 5.34 µM] (inactive); in assay [4], -3.15% [at 5.34 µM] (inactive); in assay [5] it was -2.74% [at 5.25 µM] (inactive). Further, the results for the outcome in assay [3] and in assay [6] were “inactive [at 5.34 µM]” and “inactive [at 5.25 µM]”, respectively.
As to `CC(C)(C)NCC(O)CSc1nc(-c2ccc(C(N)=O)s2)cs1` (configuration not stated), the Potency entry in assay [1], in assay [2], in assay [3], in assay [4] and in assay [5] was “inactive” throughout. Moreover, in assay [6], the activity change, negative = inhibition is -22.9%.
Regarding `CC(C)[C@H](N)C(=O)O`, the Potency entry in assay [1], in assay [2], in assay [3], in assay [4] and in assay [5] was “inactive” throughout. Besides, in assay [6], the activity change, negative = inhibition was -17.8%.
On to `CCN(CC)CCOC(=O)c1cccnc1`, for which the Potency entry in assay [1], in assay [2], in assay [3], in assay [4] and in assay [5] was “inactive” in each case. Besides, in assay [6], the activity change, negative = inhibition is -32.2%.
For `OCCOCCOCCO`, the Potency entry in assay [1], in assay [2], in assay [3], in assay [4], in assay [5] and in assay [6] was “inactive” each time.
In the case of `O=C(O)c1cc(O)c2c(c1)[O][Bi][O]2`, the values for the activity change, negative = inhibition in assay [1] and in assay [6] were -20% [at 0.573 µM] (inactive) and -27.2% [at 0.702 µM], respectively. Moreover, the activity change, negative = cytotoxicity in assay [2] is -1.24% [at 0.573 µM] (inactive). Further, the figures for the outcome in assay [3], in assay [4] and in assay [5] were “inactive [at 0.573 µM]”, “inactive [at 0.573 µM]” and “inactive [at 0.702 µM]”, respectively.
Consider `CO[C@H]1/C=C\O[C@@]2(C)Oc3c(C)c(O)c4c(O)c(c5c(nc6cc(C)ccn65)c4c3C2=O)NC(=O)/C(C)=C\C=C/[C@H](C)[C@H](O)[C@@H](C)[C@@H](O)[C@@H](C)[C@H](OC(C)=O)[C@@H]1C`, for which the Potency entry in assay [1], in assay [2], in assay [3], in assay [4] and in assay [5] was “inactive” each time. Further, the activity change, negative = inhibition in assay [6] was -25.8%.
Regarding `CCC(=O)O[C@]1(C(=O)COC(C)=O)CC[C@H]2[C@@H]3CCC4=CC(=O)CC[C@]4(C)[C@H]3[C@@H](O)C[C@@]21C`, the Potency result in assay [1], in assay [2], in assay [3], in assay [4] and in assay [5] was “inactive” throughout. In addition, the activity change, negative = inhibition in assay [6] is -0.634%.
Take `CSCC[C@H](N)C(=O)O`: the Potency result in assay [1], in assay [2], in assay [3], in assay [4], in assay [5] and in assay [6] was “inactive” throughout.
In the case of `Cc1nc(NS(=O)(=O)c2ccc(N)cc2)nc(C)c1Br`, the Potency entry in assay [1], in assay [2], in assay [3], in assay [4] and in assay [5] was “inactive” throughout. Also, the activity change, negative = inhibition in assay [6] is -21.5%.
As for `Cn1nnc(-c2ccc(-c3ccc(N4C[C@@H](CO)OC4=O)cc3F)cn2)n1`, the Potency result in assay [1], in assay [2], in assay [3], in assay [4], in assay [5] and in assay [6] was “inactive” in each case.
For the compound `NC(=O)OCC(O)COc1ccc(Cl)cc1` (configuration not stated), the Potency entry in assay [1], in assay [2], in assay [3], in assay [4], in assay [5] and in assay [6] was “inactive” in each case.
As to `NC[C@@H]1O[C@H](O[C@H]2[C@H](O)[C@H](O[C@H]3[C@@H](O)[C@H](N)C[C@H](N)[C@H]3O[C@H]3O[C@H](CN)[C@H](O)[C@H](O)[C@H]3N)O[C@@H]2CO)[C@@H](N)[C@@H](O)[C@@H]1O`, the values for the activity change, negative = inhibition in assay [1], in assay [3] and in assay [6] were -20.9% [at 5.34 µM] (inactive), 3.6% [at 5.34 µM] (inactive) and -25.4% [at 5.25 µM], respectively. In addition, the outcome in assay [2] is “inactive [at 5.34 µM]”. Further, the activity change, negative = cytotoxicity is -3.76% [at 5.34 µM] (inactive) in assay [4] and 2.87% [at 5.25 µM] (inactive) in assay [5].
Regarding `CC(C)(CO)[C@@H](O)C(=O)NCCC(=O)NCCSSCCNC(=O)CCNC(=O)[C@H](O)C(C)(C)CO`, the Potency result in assay [1], in assay [2], in assay [3], in assay [4] and in assay [5] was “inactive” throughout. Besides, the activity change, negative = inhibition in assay [6] is -13.3%.
Take `NC(N)=NCCC[C@@H](N)C(=O)N[C@@H](CCCN=C(N)N)C(=O)N1CCC[C@H]1C(=O)N1C[C@H](O)C[C@H]1C(=O)NCC(=O)N[C@@H](Cc1cccs1)C(=O)N[C@@H](CO)C(=O)N1Cc2ccccc2C[C@@H]1C(=O)N1[C@H](C(=O)N[C@@H](CCCN=C(N)N)C(=O)O)C[C@@H]2CCCC[C@@H]21`: the Potency result in assay [1], in assay [2], in assay [3], in assay [4], in assay [5] and in assay [6] was “inactive” throughout.
With `CNCC(O)c1ccc(OC(=O)C(C)(C)C)c(OC(=O)C(C)(C)C)c1` (configuration not stated), the Potency entry in assay [1], in assay [2], in assay [3], in assay [4] and in assay [5] was “inactive” throughout. The activity change, negative = inhibition in assay [6] was -25.4%.
For `CC(CCc1ccc(O)cc1)NCC(O)c1ccc(O)cc1` (configuration not stated), the Potency entry in assay [1], in assay [2], in assay [3], in assay [4], in assay [5] and in assay [6] was “inactive” throughout.
Consider `CCCCCCCCCCCCCCCC(=O)OC1C(SC)OC(C(NC(=O)C2CC(CCC)CN2C)C(C)Cl)C(O)C1O` (configuration not stated), for which the Potency result in assay [1], in assay [2], in assay [3], in assay [4] and in assay [5] was “inactive” each time. For the same compound, the activity change, negative = inhibition in assay [6] is -14%.
As to `CN(C)C=Nc1c(I)cc(I)c(CCC(=O)O)c1I`, the Potency result in assay [1], in assay [2], in assay [3], in assay [4] and in assay [5] was “inactive” in each case. Moreover, in assay [6], the activity change, negative = inhibition is -33.1%.
Take `C[C@]12C=CC(=O)C=C1CCC1C2[C@@H](O)C[C@@]2(C)C1CC[C@]2(O)C(=O)COC(=O)CCC(=O)O` (some centres not stated): the Potency entry in assay [1], in assay [2], in assay [3], in assay [4] and in assay [5] was “inactive” in each case. Also, the activity change, negative = inhibition in assay [6] was -21.3%.
As for `Cc1cc(Nc2ncc(Cl)c(Nc3ccccc3S(=O)(=O)C(C)C)n2)c(OC(C)C)cc1C1CCNCC1`, the Potency entry in assay [1], in assay [2], in assay [3], in assay [4] and in assay [5] was “inactive” each time. In addition, the activity change, negative = inhibition in assay [6] was -32%.
